Screening results from PubChem BioAssay.
hcGAS inh = Primary biochemical luminescence assay for human cyclic GMP-AMP synthase inhibitors | AID 1259398, 2018 | 290,000 tested, 0.081% active | recombinant h-cGAS, ATP depletion, Kinase-Glo luminescence | inhibition, % at 12.5 µM;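 further: 0% = vehicle reaction and 100% = reaction without DNA for no activity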
mcGAS inh = cyclic GMP-AMP synthase inhibitors, mouse, primary biochemical chemiluminescence. recombinant cGAS, Kinase-Glo ATP depletion luminescence. inhibition, % at 12.5 µM. 160,000 tested, 0.15% active. AID 1259399, 2018;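 further: 0% = negative control wells and 100% = reference inhibitor with no enzyme activity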
Target sequence (Q8C6L5 whole entry, looked up): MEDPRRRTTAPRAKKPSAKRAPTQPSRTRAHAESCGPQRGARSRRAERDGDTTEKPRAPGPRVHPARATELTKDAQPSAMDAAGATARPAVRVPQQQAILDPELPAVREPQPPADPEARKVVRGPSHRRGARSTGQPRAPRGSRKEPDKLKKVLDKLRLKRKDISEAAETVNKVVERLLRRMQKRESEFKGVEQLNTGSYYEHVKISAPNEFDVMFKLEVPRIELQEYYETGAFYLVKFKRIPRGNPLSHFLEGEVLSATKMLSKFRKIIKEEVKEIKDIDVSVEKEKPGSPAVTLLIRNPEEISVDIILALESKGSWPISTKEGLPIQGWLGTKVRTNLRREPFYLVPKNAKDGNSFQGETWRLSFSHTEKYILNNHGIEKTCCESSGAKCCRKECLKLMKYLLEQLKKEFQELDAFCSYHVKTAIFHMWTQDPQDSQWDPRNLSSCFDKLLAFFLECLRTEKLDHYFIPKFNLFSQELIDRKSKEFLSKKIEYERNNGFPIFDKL
NPYLR7 agonist = agonists of mosquito NPYLR7 receptor, primary screen, cell-based, Aedes aegypti, calcium fluorescence, mosquito biting behavior | Aedes aegypti neuropeptide Y-like receptor 7 (NPYLR7) | HEK293T NPYLR7/Galpha15, GCaMP6s calcium fluorescence | activation, % at 10 µM | 270,000 tested, 0.15% active | AID 1259423, 2018; in the data active means activation above about 40%;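 further: 0% = vehicle and 100% = reference agonist at the receptor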
An asterisk follows results filed as active. Only some compounds are listed: those with a hit (about 0.28% of all), similar ones and a draw of the others. Unless noted, no stated cut-off is given here; in the data, active means inhibition above about 40%; inactive means the rest.

For CCOC(=O)[C@@H]1[C@H](c2ccccc2)[C@@H](NC(=O)COC)[C@H]2CCCCN21 the results were hcGAS inh -1.4, mcGAS inh -7.6 and NPYLR7 agonist 18.7.
Screening Cc1cc(-c2ccco2)nc2cc3c(cc12)OCO3 returned hcGAS inh 0.7 and NPYLR7 agonist -0.1.
Cc1ccn(-c2ccc(Nc3ccc(NC(=O)Cc4ccccc4)cc3)nn2)n1 was read as hcGAS inh -1.1, mcGAS inh -1.1 and NPYLR7 agonist -4.5.
`CCC(C)[n+]1c(C)cc(C=C2Sc3ccccc3N2CC)cc1C` (stereo unspecified) gave hcGAS inh -3.7 and NPYLR7 agonist 77.9*.
Screening O=C(O)CN1C(=O)/C(=C\c2cc(Cl)cc(Br)c2O)SC1=S returned hcGAS inh 2.4, mcGAS inh 10.0 and NPYLR7 agonist 8.0.
C=c1ccccc1=C1N=C(c2ccc(NC(=O)c3cccc(Cl)c3)cc2)NO1 was read as hcGAS inh 2.5 and NPYLR7 agonist -3.1.
Screening O=C(NCc1cccc(F)c1F)c1ccc(-c2cc(-c3cccc4c3OCCO4)[nH]n2)cc1 returned hcGAS inh -5.1 and mcGAS inh 104.6*.
O=C(O)c1ccc(C2Nc3c(F)cc(F)cc3C3C=CCC32)cc1 (stereo unspecified) was read as hcGAS inh 5.8 and NPYLR7 agonist 18.1.
Screening CCn1c(-c2ccc(Cl)cc2)nn(CN2CCc3sccc3C2)c1=S returned hcGAS inh -7.9, mcGAS inh -7.6 and NPYLR7 agonist 10.8.
`CCOC(=O)c1sc(N)c(C(N)=O)c1C` gave hcGAS inh -9.2 and NPYLR7 agonist 1.3.
For Cc1ccc(N(CCC#N)C(=O)CN2CCCc3ccccc32)cc1C the results were hcGAS inh -6.0, mcGAS inh -17.4 and NPYLR7 agonist 22.3.
For CC(=O)Nc1c(C)nc2ccc(Cl)cn2c1=O the results were hcGAS inh -12.4 and NPYLR7 agonist 3.6.
C=C1c2ccccc2C(=O)N1C(C)C(=O)OCc1cc(=O)n2cccc(C)c2n1 (stereo unspecified) was read as hcGAS inh -1.6 and NPYLR7 agonist 8.8.
O=C(NN1C(=O)C2C3C=CC(C4CC34)C2C1=O)c1cccc(Cl)c1 (stereo unspecified) was read as hcGAS inh -3.7, mcGAS inh 84.9* and NPYLR7 agonist 6.0.
COc1cc(NC(=O)c2cnccn2)c(OC)cc1Cl was read as hcGAS inh -1.7 and NPYLR7 agonist -5.8.
For N#CC1C(=N)Oc2cc(N)ccc2C1c1c(Cl)cccc1Cl (stereo unspecified) the results were hcGAS inh -4.7, mcGAS inh 9.0 and NPYLR7 agonist 159.6*.
CCOC(=O)c1c(N)c2c(-c3ccccc3)c(C#N)c(OCC)nc2n1C was read as hcGAS inh -1.4 and NPYLR7 agonist 3.2.
Screening O=C(NCCN1CCCCC1)c1ccc(CSc2nc(Cl)cc(N3CCCC3)n2)cc1 returned hcGAS inh -5.6, mcGAS inh -4.1 and NPYLR7 agonist 4.9.
`CCOC(=O)C1CCCN(CC(=O)N2N=C(c3ccccc3Cl)CC2c2ccc3c(c2)OCO3)C1` (stereo unspecified) gave hcGAS inh -4.1, mcGAS inh -4.3 and NPYLR7 agonist -1.5.
For COc1ccc(C(=O)N2CCc3ccccc3C2c2ccccc2Cl)cc1 (stereo unspecified) the results were hcGAS inh -9.1, mcGAS inh -2.6 and NPYLR7 agonist 29.6.
Screening Cc1ccc(-n2[nH]c(C(=O)Nc3ccnc4ccnn34)cc2=O)cc1 returned hcGAS inh 68.0*, mcGAS inh -7.2 and NPYLR7 agonist -0.5.
Screening O=C(O)c1ccc2c(c1)C1C=CCC1C(c1ccc(Br)cc1)N2 (stereo unspecified) returned hcGAS inh 76.7*, mcGAS inh 100.3* and NPYLR7 agonist -7.2.
`COc1cc(C=C(C#N)C(=O)OC(C)C)cc(Cl)c1O` gave hcGAS inh -4.1 and NPYLR7 agonist 82.6*.
Screening Cc1cc(N2CCN(C(=O)c3cnccn3)CC2)nc(NC2CCCCC2)n1 returned hcGAS inh -3.7 and NPYLR7 agonist 5.5.
`CCC(N)c1ccc(C)cc1C` (stereo unspecified) gave hcGAS inh -5.2 and NPYLR7 agonist -11.4.
Screening Cc1cc(=S)n2c([nH]c3ccccc32)c1C#N returned hcGAS inh 40.5* and NPYLR7 agonist -8.2.
For Oc1[nH]c(=S)sc1C=Nc1ccccc1 the results were hcGAS inh 6.5, mcGAS inh 57.2* and NPYLR7 agonist -0.6.
For C#CCn1c(O)c(N=NC(=O)CNC(=O)/C=C/c2ccccc2)c2ccccc21 the results were hcGAS inh 1.6, mcGAS inh 0.4 and NPYLR7 agonist -6.3.
For Nc1nc(-c2cc(I)c(O)c(I)c2)cs1 the results were hcGAS inh 65.8*, mcGAS inh 102.1* and NPYLR7 agonist -2.0.
Screening COc1ccc(NCc2ccc(OC)c(Br)c2)cn1 returned hcGAS inh -12.5, mcGAS inh -8.7 and NPYLR7 agonist 85.7*.
For CC(C)Oc1nc(-c2ccco2)n(-c2ccc(N)cc2)n1 the results were hcGAS inh -5.4 and NPYLR7 agonist -1.1.
CCc1cn[nH]c1C1CCCN(C(=O)c2csc(Cc3ccccc3)n2)C1 (stereo unspecified) was read as hcGAS inh 54.8*, mcGAS inh -13.4 and NPYLR7 agonist 8.8.
For O=C(CN1CN(c2ccccc2)C2(CCN(C(=O)c3ccc([N+](=O)[O-])cc3)CC2)C1=O)NCc1ccco1 the results were hcGAS inh -0.3, mcGAS inh -0.3 and NPYLR7 agonist -7.6.
Screening CN(CCC#N)C(=O)CN1CCN(S(=O)(=O)c2ccc3c(c2)CCCC3)CC1 returned hcGAS inh -9.6 and NPYLR7 agonist -6.1.
Screening Cc1ccc(S(=O)(=O)Nc2cc(Cl)ccc2F)cc1C returned hcGAS inh 7.7, mcGAS inh -1.6 and NPYLR7 agonist 3.0.
For CCn1ccc2cc(NC(=O)CN3CCCCCCC3=O)ccc21 the results were hcGAS inh 0.4 and NPYLR7 agonist 2.8.
Screening COc1ccc(NC(=O)CCN(Cc2ccco2)c2nc(C3CC3)nc3ccccc23)cc1 returned hcGAS inh -1.9, mcGAS inh -4.7 and NPYLR7 agonist -2.6.
Cc1nn2c(=O)[nH]c(SCC(=O)NCCc3ccccc3)nc2c1-c1ccccc1 was read as hcGAS inh 5.9, mcGAS inh 1.0 and NPYLR7 agonist 9.7.
COc1cc(OC)c(OC)cc1/C=C1/SC(=S)N(CC(=O)O)C1=O was read as hcGAS inh -1.0, mcGAS inh -3.0 and NPYLR7 agonist 58.7*.
For O=C(O)C1Nc2cc(Cl)cc(Cl)c2C2C=CCC12 (stereo unspecified) the results were hcGAS inh 7.1, mcGAS inh 61.9* and NPYLR7 agonist 1.5.
Screening CCOc1ncccc1C(=O)N1CCOC(COCc2ccccc2F)C1 (stereo unspecified) returned hcGAS inh -3.7, mcGAS inh -3.6 and NPYLR7 agonist -5.3.
